The record followed here is PubChem BioAssay AID463173 (ICCB-Longwood Screening Facility, Harvard Medical School, 2010).

Among all 52,000 compounds or so, about 4,300 (8.3%) were called active. No stated cut-off is given here; in the data, active means survival mostly below about 52% (no sharp cut-off); inactive means mostly above about 56%. The list comes from a sample in which actives are over-represented; it also holds similar structures and randomly drawn compounds.

The assay deals with DeltatarO mutant. As to the kind of experiment: growth inhibition of S. aureus wild type versus tarO mutant, primary screen, teichoic acid synthesis inhibitors, RN4220, OD600 (AID 463173). To be noted: OD600, 18 h, active compounds read low, screened at 18.75 µg/mL (by protocol).
In the case of `CCOc1ccc(N(CC(=O)Nc2ccc3c(c2)OCO3)S(=O)(=O)c2ccccc2)cc1`, the survival is 87% (inactive).

For `Cc1ccccc1-c1ccnc2[nH]n(-c3ccccc3)c(=O)c12`, the survival was 47% (active). With `Cc1ccc(-c2nn3c(-c4ccc(C)cc4)nnc3c3ccccc23)cc1` the figure was 20% (active); with `CCOC(=O)c1ccc(NC(=O)c2nc(S(=O)(=O)Cc3ccccc3)ncc2Cl)cc1`, -2% (active); with `CNS(=O)(=O)c1cc(-c2nnc(Nc3cc(C)ccc3C)c3ccccc23)ccc1C`, 69% (inactive).

In the case of `Cc1ccccc1C(=O)Nc1sc2c(c1C(=O)N1CCC(C)CC1)CCCC2`, the survival is 58% (inactive). Regarding `CCc1cc2c(cc3c(=O)n(CCCC(=O)NCc4cccc(Cl)c4)ncn32)s1`, the survival is 67% (inactive). For `CCCn1c(=O)n(-c2cc(Cl)c(OC)cc2OC)c(=O)c2c3c(sc21)CN(C(C)=O)CC3`, the survival was 62% (inactive).

Consider `Cc1ccc(-c2nnc(SCC(=O)N3CCCc4ccccc43)o2)cc1`, for which the survival was 63% (inactive). To `CC(C)c1nc2ccc(C(=O)NCc3ccc(F)cc3)cc2o1` belongs 78% (inactive); to `CC(=O)Nc1ccc2nc(SCCOc3ccccc3Cl)sc2c1`, 3% (active); to `CCCCn1c(CNC(=O)C23CC4CC(CC(C4)C2)C3)nnc1SCC(=O)Nc1ccc(C)cc1`, 36% (active). With `Cc1ccc(C)c(N2CCN(C(=O)C3CCCN(Cc4nc(-c5cccc(Cl)c5)oc4C)C3)CC2)c1` (centres undefined) the figure was 78% (inactive); with `CC(C)(C)c1ccc(-c2ncccc2O)cc1`, 53% (inactive); with `COc1cccc(OCC(=O)NC2CC(=O)N(c3cccc(OC)c3)C2)c1` (centres undefined), 106% (inactive). With `Cc1ccc(SCc2nc(-c3ccc(C(=O)NCCc4ccc(Cl)cc4)cc3)oc2C)cc1` the figure was -2% (active). For the molecule `CC1=C(C(=O)OCc2ccc(C)cc2)C(c2ccccc2C(F)(F)F)CC(=O)N1` (centres undefined), the survival was 124% (inactive). Take `CCOC(=O)c1ccc(NC(=O)c2c(NCc3cccs3)sc3c2CCCC3)cc1`: the survival is 78% (inactive).

On to `COc1ccc(N2CC(NC(=O)c3ccc(Br)o3)CC2=O)cc1` (centres undefined), for which the survival is 81% (inactive). To `COCCNC(=O)CCn1nc(-c2ccc(Cl)cc2)c2ccccc2c1=O` belongs 77% (inactive); to `CCCNC(=O)Cn1ncc2c3ccccc3n(CCC)c2c1=O`, 128% (inactive). To `CCCCN(C)C(=O)c1ccc2c(c1)N(Cc1ccc(F)cc1)C(=O)c1ccccc1S2(=O)=O` belongs 118% (inactive); to `CCOc1ccccc1NC(=O)Cn1c(=O)ccc2cc(S(=O)(=O)N3CCCC3)ccc21`, 0% (active). With `Cc1ccc2cc(CN(Cc3ccccc3)C(=O)C3CC3)c3nnnn3c2c1` the figure was 100% (inactive); with `COc1cccc(CNC(=O)C2CCCN(S(=O)(=O)N(C)c3ccc(F)cc3)C2)c1OC` (centres undefined), 87% (inactive).

`CCC(=O)N1c2nc(C(C)C)nn2C2(CCCCC2)[C@@H]2CCCC[C@@H]21`: the survival is 81% (inactive). With `Cc1c(Cl)cccc1NC(=O)c1cc(-c2ccc3c(c2)OCO3)on1` the figure was 69% (inactive); with `Cc1ccc2oc(-c3cccc(NC(=O)c4sc5c([N+](=O)[O-])cccc5c4Cl)c3)nc2c1`, 67% (inactive); with `CCCOc1cccc(C(=O)N(Cc2sccc2C)C2CCS(=O)(=O)C2)c1` (centres undefined), 110% (inactive). With `O=C(Cn1c(C(=O)NCc2ccco2)cc2sccc21)c1ccccc1` the figure was 92% (inactive); with `CCS(=O)(=O)N1CCc2cc(C(=O)NCCc3ccc(OC)c(OC)c3)ccc21`, 69% (inactive); with `O=C(Nc1cc(C(F)(F)F)ccc1Cl)c1cc(-c2ccc3c(c2)OCCO3)on1`, 116% (inactive). To `Cc1nn(CCCC(=O)Nc2cc(C(F)(F)F)ccc2Cl)c(=O)c2c1sc1ccccc12` belongs 78% (inactive); to `COc1cccc(-n2c(-c3ccco3)nc3c(cnn3-c3ccc(Cl)cc3)c2=O)c1`, 113% (inactive); to `CCOc1ccc(NC(=O)c2c(NCc3cccs3)sc3c2CCC(C)C3)cc1` (centres undefined), 129% (inactive).

`Cn1c(=O)c2c(nc(N3CCOCC3)n2Cc2ccccc2F)n(C)c1=O`: the survival is 71% (inactive). Consider `CC(C)NC(=O)CSc1nnc(Cc2ccccc2)n1C`, for which the survival is 83% (inactive). As for `Cc1ccc(-c2nc(CCNC(=O)C(=O)Nc3c(C)cccc3C)cs2)cc1`, the survival was 8% (active). With `Cc1cc(C)c(NC(=O)Nc2ccc3snnc3c2)c(C)c1` the figure was 118% (inactive); with `CCN(CC)c1ccc(-c2nc(-c3ccccn3)no2)cc1[N+](=O)[O-]`, 41% (active). As for `CCN(CC)Cc1ccc(C(=O)O)o1`, the survival was 97% (inactive). With `CCCCNc1nc2ccccc2c2nc(-c3ccccc3)nn12` the figure was -1% (active). To `COc1ccc(NC(=O)CN(C)S(=O)(=O)c2cnc[nH]2)cc1Cl` belongs 98% (inactive); to `COc1ccc(N(CC(C)C)S(=O)(=O)c2nnc(NC(=O)c3ccco3)s2)cc1`, 41% (active); to `Cc1cccc(C)c1Nc1nc2ccccc2nc1NS(=O)(=O)c1ccccc1`, 79% (inactive). With `Cc1cc(C)n(C(C)CC(=O)Nc2cccc(C(F)(F)F)c2)n1` (centres undefined) the figure was 73% (inactive). On to `Fc1ccc(-n2ncc3c(Nc4ccc5c(c4)OCCO5)ncnc32)cc1`, for which the survival was 97% (inactive). For `CCN(CC)CCNC(=O)C(=O)NCC(c1cccnc1)N1CCN(c2ccccc2)CC1` (centres undefined), the survival was 100% (inactive). To `Fc1ccc(Nc2nc(SCc3ccc(Cl)cc3)nc3ccccc23)cc1` belongs 92% (inactive). To `Cc1ccccc1Nc1c(-c2ccncc2)nc2ccc(Cl)cn12` belongs 118% (inactive); to `O=C(O)c1ccc(NC(=O)c2cc3ccccc3o2)cc1`, 59% (inactive); to `COc1cccc(CNC(=O)c2cc3c(=O)oc4ccc(C)cc4c3s2)c1`, 73% (inactive). With `CCc1ccc(CSc2nc(-c3ccc(OC)cc3)nc3c2Cc2c(CO)cnc(C)c2O3)cc1` the figure was 72% (inactive); with `CCc1ccc(NC(=O)CSc2nc3ccccc3c(=O)n2CCNC(C)=O)cc1`, 87% (inactive); with `COc1cccc(OC)c1C(=O)Nc1cccc(-c2nc3cc(C)cc(C)c3o2)c1`, 68% (inactive). Turning to `COc1ccc(S(=O)(=O)NCC(c2ccc(N(C)C)cc2)N2CCc3ccccc32)cc1` (centres undefined), the survival is 78% (inactive). Take `COc1ccc(CCC(=O)NC2CC(=O)N(c3ccccc3)C2)cc1` (centres undefined): the survival was 126% (inactive). To `Cc1ccc(NC(=O)CSc2nc3ccccc3nc2Cc2ccccc2F)cc1F` belongs 107% (inactive); to `Nc1nnc(CSCc2ccccc2)s1`, 109% (inactive); to `Cc1ccc(CN(C(=O)COc2ccccc2[N+](=O)[O-])c2ccccn2)cc1`, 46% (inactive). To `O=C(CSc1nnc(-c2ccc([N+](=O)[O-])cc2)o1)Nc1ccccc1` belongs 81% (inactive); to `CCOC(=O)C1(C)C=C(Nc2ccc(C(N)=O)cc2)C(=O)N1c1ccccc1` (centres undefined), 68% (inactive). In the case of `CC(=O)c1ccc(NC(=O)CCc2c(C)nn(-c3ccc4nncn4n3)c2C)cc1`, the survival was 91% (inactive). With `O=C(CSc1n[nH]c(-c2ccccc2)n1)N1CCN(c2ccc(F)cc2)CC1` the figure was 65% (inactive). With `CCOC(=O)c1ccc(NC(=O)CC(C)n2nc(C)cc2C)cc1` (centres undefined) the figure was 124% (inactive); with `Cc1nc2ccc(S(=O)(=O)NC(C(=O)NCc3ccccc3Cl)C(C)C)cc2s1` (centres undefined), 102% (inactive); with `CCc1ccc(-n2c(=O)c3c4c(sc3n(CC(=O)c3ccc(Cl)cc3)c2=O)CCC4)cc1`, 142% (inactive).

On to `CCOc1cc(CNC(=O)c2ccc3nc(C(C)C)oc3c2)cc(OCC)c1OCC`, for which the survival is 47% (active). With `O=C(NCCc1ccc(Cl)cc1)c1cc2c(s1)-c1ccccc1OC2` the figure was 61% (inactive); with `CCN(c1ccccc1)S(=O)(=O)c1c(C)nc2scc(C)n2c1=O`, 66% (inactive).

With `CC(=O)c1ccc(NC(=O)CSc2nc(=O)n(Cc3ccccn3)c3c2CCC3)cc1`, the survival is 67% (inactive). `CN(C)CCNc1ccc(Cl)nn1`: the survival was 96% (inactive). With `Cc1cc(C)cc(Nc2nc3ccccc3nc2-n2nc(C)cc2C)c1` the figure was 23% (active); with `Cn1c(COc2ccccc2C(C)(C)C)nc2ccccc21`, 5% (active). With `COc1cccc(-n2cc(C(=O)Nc3cc(C)c(Cl)cc3OC)c3ccccc3c2=O)c1` the figure was 56% (inactive).

On to `CCC(=O)Oc1cc(C(C)(C)C)cc2cc(-c3nc(-c4ccc(OC)cc4OC)no3)c(=O)oc12`, for which the survival was 89% (inactive). To `CCOc1ccccc1N(CC)C(=O)Cn1ncc2c1-c1ccccc1OC2` belongs 62% (inactive); to `CCCOc1ccc(CN2C(=O)C(=O)c3cccc(C)c32)cc1`, 39% (active); to `CCOC(=O)c1c(C)[nH]c(C)c1S(=O)(=O)NCC(=O)N1CCN(c2ccccc2OC)CC1`, 102% (inactive). To `Cc1ccc(Cl)cc1N1CCN(c2ncnc3onc(-c4ccc(F)cc4)c23)CC1` belongs 97% (inactive); to `COc1ccc(Nc2ncc(C(=O)Nc3cccc(OC)c3)c3ccccc23)cc1`, 106% (inactive); to `CCc1ccc(NC(=O)CN2CCN(Cc3ccccc3)S2(=O)=O)cc1`, 68% (inactive).

For the molecule `CC1CCN(C(=O)C(C)Sc2nc(-c3ccccc3)cc(C(F)(F)F)n2)CC1` (centres undefined), the survival is -1% (active). With `COc1ccc(N2CCN(C(=O)c3oc4ccccc4c3NC(=O)c3ccccc3OC)CC2)cc1` the figure was 131% (inactive); with `CC(=O)Nc1ccc(/C=C/c2noc(-c3ccccc3O)n2)cc1`, 75% (inactive); with `O=C(Nc1ccccc1C(F)(F)F)C1CCN(S(=O)(=O)c2ccccc2)CC1`, 49% (active). To `COc1cccc(CCNC(=O)c2c(O)nc3cc(C)ccn3c2=O)c1` belongs 82% (inactive); to `CCn1c(=O)n(CC)c2cc(N3CCCCC3)c(NC(=O)Nc3cc(C)cc(C)c3)cc21`, 100% (inactive).

On to `CCC(Oc1ccc(F)cc1)C(=O)Nc1nc2c(s1)CCCC2` (centres undefined), for which the survival was 83% (inactive). With `CC(C)CCNC(=O)c1ccc(Cn2c(SCC(=O)NC(C)C)nc3ccccc3c2=O)cc1` the figure was 144% (inactive). With `Cc1ccc(NC(=O)CSc2nc3c(oc4ccccc43)c(=O)n2Cc2ccco2)cc1` the figure was 70% (inactive); with `COc1cccc(NC(=O)CCS(=O)(=O)c2ccc3c(c2)oc(=O)n3C)c1`, 89% (inactive); with `O=C(Nc1cc(C(F)(F)F)ccc1Cl)c1cc(-c2cccs2)nc2ccccc12`, 86% (inactive). In the case of `COCCNC(=O)CCCn1c(SCC(=O)c2ccc(Br)cc2)nc2c(sc3ccccc32)c1=O`, the survival was 68% (inactive). With `COc1cc(NC(=O)C2CCN(S(=O)(=O)c3c(C)noc3/C=C/c3c(C)cc(C)cc3C)CC2)cc(OC)c1` the figure was 78% (inactive).

Consider `CN(C)CCCN(C(=O)c1ccc(Br)s1)c1nc2ccc(F)cc2s1`, for which the survival was -5% (active). With `COc1cc(CNCCSc2nnnn2C)ccc1OCc1ccccc1C` the figure was 56% (inactive).

On to `CCn1c(C(=O)NCc2ccc(OC(C)C)cc2)cc2oc3ccccc3c21`, for which the survival is 33% (active).

Take `COc1cccc2c1Oc1nc(-c3ccccc3)nc(SCC(=O)N3CCCCC3)c1C2`: the survival was 100% (inactive).
